A number with no mark means an inactive call. Results filed as inconclusive are left out. Entries that show only a call come without a potency. Calls of active or inactive are those of the source. Unless noted, the call rests on the fitted dose curve; in most records, active means well fitted curve in the direction sought with a large enough effect in the repeat runs; inconclusive means weak or mixed curves; inactive means no such curve, though single readings can be large; an effect the other way counts as inactive or inconclusive.
What was measured:
[1] = molecular target: Luciferin 4-monooxygenase (Photinus pyralis) (UniProt P08659); test: qHTS assay to identify small molecule inhibitors of firefly luciferase (AID 1224835); further: nearly all actives have a fitted effect of over 25% in size; further: potency means the concentration at half of the fitted maximal effect
How it was run: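 Biochemical qHTS: compounds run as interplate titrations against purified firefly enzyme, with D-luciferin and ATP each at its KM concentration. Light output recorded by CCD imaging.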

[2] = qHTS assay to identify small molecule agonists of the constitutive androstane receptor (CAR) signaling pathway - cell viability counter screen (AID 1224836); further: nearly all actives have a fitted effect of over 45% in size; further: potency means the concentration at half of the fitted maximal effect
How it was run: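 HepG2-CYP2B6-hCAR, 2500 cells/well, 4 h pre-incubation; cpd 15 conc + PK11195 0.75 uM final; 23 h, 37 C/5% CO2; CellTiter-Fluor, fluorescence.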

[3] = qHTS assay to identify small molecule antagonists of the constitutive androstane receptor (CAR) signaling pathway - cell viability counter screen (AID 1224837); further: nearly all actives have a fitted effect of over 45% in size; further: potency means the concentration at half of the fitted maximal effect
How it was run: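 Cytotoxicity counter-screen: CellTiter-Fluor fluorescence after 23 h compound exposure (15-point qHTS) in double-stable HepG2-CYP2B6-hCAR cells, with 50 nM CITCO added.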

[4] = molecular target: Nuclear receptor subfamily 1 group I member 3 (Homo sapiens) (UniProt Q14994); test: qHTS assay to identify small molecule agonists of the constitutive androstane receptor (CAR) signaling pathway (AID 1224839);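 further: HepG2 cells stably carrying human CAR and a CYP2B6 luciferase reporter; nearly all actives have a fitted effect of over 15% in size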
How it was run: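 HepG2-CYP2B6-hCAR cells, 2500/well, 4 h pre-incubation; compounds 15 conc.; PK11195 0.75 uM final; 24 h, 37 C/5% CO2; ONE-Glo luciferase read.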

[5] = qHTS assay to identify small molecule antagonists of the estrogen related receptor signaling pathway with the pleiotropic PPARgamma coactivator (PGC) from Tox21 10K library - cell viability counter screen (AID 1224840; active means well fitted cell-killing curve with a large enough effect in the repeat runs, not every such curve was filed as active; further: nearly all actives have a fitted effect of over 40% in size; further: potency means the concentration at half of the fitted maximal effect)
How it was run: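 Counter-screen for cytotoxicity: after 17.5 h compound exposure at 37 C, CellTiter-Fluor reagent added to PGC/ERR cells for 30 min and fluorescence read. Cells were seeded at 2,000 per well 6 h before dosing.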

[6] = qHTS RealTime-Glo MT Cell Viability Assay in HepG2 cells - 24 hour (AID 1224867); further: nearly all actives have a fitted effect of over 50% in size; further: potency means the concentration at half of the fitted maximal effect
How it was run: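 HepG2 cells were seeded at 600 cells/well together with NanoLuc luciferase and a cell-permeant prosubstrate, preincubated 5 h at 37 C/5% CO2, then pin-dosed with compounds in DMSO. Nonlytic luminescence from viable cells was read at each time point.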

[7] = qHTS RealTime-Glo MT Cell Viability Assay in HEK293 cells - 32 hour (AID 1224868); further: nearly all actives have a fitted effect of over 50% in size; further: potency means the concentration at half of the fitted maximal effect
How it was run: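 HEK293 cells were seeded at 600 cells/well together with NanoLuc luciferase and cell-permeant prosubstrate, preincubated 5 h at 37 C/5% CO2, then given compound in DMSO by pintool. Luminescence from viable-cell prosubstrate reduction was read repeatedly over 40 h.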

[8] = A CellTox Green Cytotoxicity Assay to monitor cytotoxicity in HEK293 cells - 0 hour (AID 1224869); further: nearly all actives have a fitted effect of over 50% in size
How it was run: (§1)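 Fluorescence from a DNA-binding dye excluded by viable cells was measured repeatedly in the same HEK293 wells (600 cells/well) during continuous compound exposure at 37 C. Each assay gives one read point: 0, 8, 16, 24, 32 or 40 h.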

[9] = qHTS RealTime-Glo MT Cell Viability Assay in HepG2 cells - 40 hour (AID 1224870); further: nearly all actives have a fitted effect of over 50% in size; further: potency means the concentration at half of the fitted maximal effect
How it was run: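 HepG2 cells (600/well) mixed with RealTime-Glo MT reagent, settled 5 h at 37 C/5% CO2 before compound addition. Nonlytic NanoLuc luminescence from viable-cell prosubstrate reduction read repeatedly during 40 h treatment at 37 C.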

[10] = A CellTox Green Cytotoxicity Assay to monitor cytotoxicity in HEK293 cells - 40 hour (AID 1224871); further: nearly all actives have a fitted effect of over 45% in size; further: potency means the concentration at half of the fitted maximal effect
How it was run: as §1

[11] = qHTS assay to identify small molecule agonists of the estrogen related receptor signaling pathway with the pleiotropic PPARgamma coactivator (PGC) from Tox21 10K library (AID 1224842); further: nearly all actives have a fitted effect of over 15% in size
How it was run: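 PGC/ERR reporter cell line, 2,000 cells per well, incubated 6 h at 37 C before 23 nL compound in DMSO was added. After 18 h at 37 C, One-Glo luminescence read following 30 min at room temperature.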

[12] = qHTS assay to identify small molecule agonists of the hypoxia (HIF-1) signaling pathway - cell viability counter screen (AID 1224844; calls by dose curve; further: nearly all actives have a fitted effect of over 50% in size; further: potency means the concentration at half of the fitted maximal effect)
How it was run: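 Cytotoxicity measured by CellTiter-Glo ATP luminescence in the wells also read for beta-lactamase signal. Cells were HRE-bla ME-180 (2,000/well, 0.5% dialyzed FBS), exposed to compounds for 17 h at 37C.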

[13] = qHTS assay to identify small molecule agonists of H2AX (AID 1224845; active means well fitted activation curve with a large enough effect in the signal ratio in the repeat runs, not every such curve was filed as active; the % refers to the signal ratio; further: potency means the concentration at half of the fitted maximal effect)
How it was run: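 Wild-type CHO-K1 cells, plated overnight, exposed 3hr at 37C to 15 concentrations (0.76% DMSO final). Lysed, then HTRF anti-pH2AX (S139) cryptate and anti-H2AX-d2 antibodies, 24 hr room temperature; 665/620 nm emission read.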

[14] = qHTS assay to identify small molecule antagonists of the estrogen related receptor (ERR) signaling pathway from Tox21 library (AID 1224848); further: nearly all actives have a fitted effect of over 50% in size; further: potency means the concentration at half of the fitted maximal effect
How it was run: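 Compounds dissolved in DMSO are pin-transferred onto ERR reporter cells (2,000 per well) that have settled for 6 h at 37 C. Plates then incubate 18 h at 37 C before ONE-Glo luciferase reagent and a luminescence read 30 min later.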

[15] = qHTS assay to identify small molecule agonists of the estrogen related receptor (ERR) signaling pathway from Tox21 library (AID 1224849; calls by dose curve; further: nearly all actives have a fitted effect of over 15% in size); conditions: ERR reporter cell line, ONE-Glo luciferase, 18 h; at 92.4 µM (top of the series) unless noted
How it was run: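 Luminescent agonist read-out (One-Glo, 30-minute room-temperature incubation) following 18-hour compound treatment at 37 C of the ERR cell line, which had been plated 6 hours before dosing.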

[16] = qHTS assay to identify small molecule antagonists of the estrogen related receptor signaling pathway with the pleiotropic PPARgamma coactivator (PGC) from Tox21 10K library (AID 1224841; call rule not given here)
How it was run: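 Luminescence (One-Glo, 30 min at room temperature) after 18 h compound treatment at 37 C of PGC/ERR reporter cells plated at 2,000 cells/well and settled 6 h beforehand.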

[17] = qHTS assay to identify small molecule agonists of the hypoxia (HIF-1) signaling pathway (AID 1224846; active means well fitted activation curve with a large enough effect in the signal ratio in the repeat runs, not every such curve was filed as active; the % refers to the signal ratio)
How it was run: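 Compounds added to ME-180 cells carrying hypoxia-response-element beta-lactamase reporter (0.5% dialyzed FBS, 5 h preplating), 17 h at 37C; agonist activity detected by CCF4-AM B/G FRET read-out.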

[18] = qHTS assay to identify small molecule agonists of H2AX - cell viability counter screen (AID 1224847; calls by dose curve; further: top concentration of the series differs between compounds; nearly all actives have a fitted effect of over 30% in size)
How it was run: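 Cells plated first: CHO-K1, 1000 per well in 10% FBS medium, incubated overnight at 37C. Then 15-point compound titration added (final DMSO 0.76%) for 3 hr. Finally CellTiter-Glo added and luminescence read.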

[19] = molecular target: Thyrotropin receptor (Homo sapiens) (UniProt P16473); test: qHTS assay to identify small molecule agonists of the thyroid stimulating hormone receptor (TSHR) signaling pathway (AID 1224843; calls by dose curve; further: nearly all actives have a fitted effect of over 45% in size)
How it was run: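 HEK293/TSHR, 800 cells/well; cpd 30 min RT; add cAMP-d2 + anti-cAMP-cryptate, 1 h RT; fluorescence read on plate reader. 15-pt titration, n=3.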

Chain of Luciferin 4-monooxygenase (Photinus pyralis) (P08659 whole entry, looked up): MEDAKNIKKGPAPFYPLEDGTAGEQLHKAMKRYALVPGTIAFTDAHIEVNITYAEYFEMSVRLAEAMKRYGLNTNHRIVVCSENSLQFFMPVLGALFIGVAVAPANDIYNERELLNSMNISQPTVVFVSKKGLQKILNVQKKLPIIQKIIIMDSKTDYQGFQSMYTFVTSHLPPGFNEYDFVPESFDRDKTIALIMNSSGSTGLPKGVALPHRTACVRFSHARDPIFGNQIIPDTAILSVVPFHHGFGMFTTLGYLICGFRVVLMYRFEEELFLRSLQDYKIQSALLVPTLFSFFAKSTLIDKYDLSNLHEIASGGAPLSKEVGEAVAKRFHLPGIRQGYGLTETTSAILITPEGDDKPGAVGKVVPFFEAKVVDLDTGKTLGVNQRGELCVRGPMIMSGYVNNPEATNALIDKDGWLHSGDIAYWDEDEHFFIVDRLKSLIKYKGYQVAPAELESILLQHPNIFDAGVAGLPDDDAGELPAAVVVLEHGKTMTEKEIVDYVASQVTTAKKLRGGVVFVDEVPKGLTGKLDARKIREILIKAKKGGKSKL
Chain of Nuclear receptor subfamily 1 group I member 3 (Homo sapiens) (Q14994 whole entry, looked up): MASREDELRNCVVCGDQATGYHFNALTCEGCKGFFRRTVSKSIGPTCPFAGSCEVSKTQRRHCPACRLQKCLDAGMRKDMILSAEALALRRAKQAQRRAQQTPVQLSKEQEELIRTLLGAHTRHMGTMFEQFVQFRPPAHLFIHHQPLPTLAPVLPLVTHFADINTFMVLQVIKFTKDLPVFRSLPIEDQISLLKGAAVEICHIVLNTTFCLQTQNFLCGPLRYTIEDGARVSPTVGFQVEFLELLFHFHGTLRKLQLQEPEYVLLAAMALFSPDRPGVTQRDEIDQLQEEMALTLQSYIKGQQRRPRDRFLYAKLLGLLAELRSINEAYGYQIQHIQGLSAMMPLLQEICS
Chain of Thyrotropin receptor (Homo sapiens) (P16473 whole entry, looked up): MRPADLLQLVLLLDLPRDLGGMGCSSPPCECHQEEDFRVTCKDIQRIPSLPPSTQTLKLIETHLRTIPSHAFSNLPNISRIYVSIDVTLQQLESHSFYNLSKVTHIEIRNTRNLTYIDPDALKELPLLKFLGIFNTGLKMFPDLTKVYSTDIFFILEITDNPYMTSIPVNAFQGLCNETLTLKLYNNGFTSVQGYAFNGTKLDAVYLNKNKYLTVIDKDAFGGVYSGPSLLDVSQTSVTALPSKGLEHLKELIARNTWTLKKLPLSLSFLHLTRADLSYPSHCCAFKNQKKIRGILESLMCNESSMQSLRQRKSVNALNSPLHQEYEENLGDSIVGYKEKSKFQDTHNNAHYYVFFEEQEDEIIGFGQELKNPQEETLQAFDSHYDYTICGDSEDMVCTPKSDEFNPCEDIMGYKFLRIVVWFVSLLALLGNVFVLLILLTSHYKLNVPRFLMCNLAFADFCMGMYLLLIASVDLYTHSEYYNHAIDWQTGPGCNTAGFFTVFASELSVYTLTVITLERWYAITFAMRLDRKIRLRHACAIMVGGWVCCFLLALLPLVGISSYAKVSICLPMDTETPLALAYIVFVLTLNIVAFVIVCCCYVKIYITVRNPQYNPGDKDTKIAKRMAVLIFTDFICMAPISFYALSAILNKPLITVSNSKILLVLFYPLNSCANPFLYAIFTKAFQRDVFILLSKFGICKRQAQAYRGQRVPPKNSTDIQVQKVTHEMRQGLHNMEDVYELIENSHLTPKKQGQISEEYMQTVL

Row | Compound | Potency [1] | Potency [2] | Potency [3] | Potency [4] | Potency [5] | Potency [6] | Potency [7] | Potency [8] | Potency [9] | Potency [10] | Potency [11] | Potency [12] | Potency [13] | Potency [14] | activity change, positive = activation [15] [%] | Potency [16] | outcome [17] | Potency [18] | Potency [19]
1 | BrC(Br)C(Br)(Br)Br | 22.6 µM (active) | inactive | inactive | inactive | inactive | inactive | 43.9 µM (active) | inactive | inactive | 55.3 µM (active) |  |  |  |  |  |  |  |  | 
2 | O=[N+]([O-])c1cc(C(F)(F)F)c(Cl)c([N+](=O)[O-])c1Cl | 79.6 µM (active) | 43.3 µM (active) | 27.3 µM (active) |  | 48.6 µM (active) | 21.9 µM (active) |  | inactive | 13.8 µM (active) | 6.16 µM (active) | inactive | 7.76 µM (active) | 31.8 µM (active) | 27.3 µM (active) | -73.4 |  |  |  | 
3 | N#CCc1ccc(Cl)cc1 | inactive | inactive | inactive |  | inactive | inactive | inactive | inactive | inactive | inactive | inactive | inactive | inactive | inactive | 1.98 | inactive | inactive | inactive | 
4 | N#Cc1ccccc1Cl | inactive | inactive | inactive |  | inactive | inactive |  | inactive | inactive |  | inactive | inactive | inactive | inactive | 1.91 |  | inactive | inactive | inactive
5 | CCCCCCCCCCBr | inactive | inactive | inactive |  | inactive | inactive | inactive | inactive | inactive |  | inactive | inactive | inactive | inactive | 1.61 | inactive | inactive | inactive | 
6 | COc1ccc(OC)c(C=O)c1 | inactive | inactive | inactive |  | inactive | inactive |  | inactive |  | inactive |  | inactive | inactive |  |  |  | inactive | inactive | 
7 | CCOP(=S)(OCC)SCCS(=O)(=O)CC | inactive | inactive | inactive |  | inactive | inactive | inactive | inactive | inactive |  | inactive | inactive |  | inactive | 1.7 |  | inactive | inactive | 
